Test [1] is described as follows: qHTS assay to identify small molecule agonists of the hypoxia (HIF-1) signaling pathway - cell viability counter screen (AID 1224844; calls by dose curve; note: nearly all actives have a fitted effect of over 50% in size). In short, it runs like this: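 HRE-bla ME-180 cells in medium with 0.5% dialyzed FBS were preincubated 5 hrs at 37C, exposed to compounds for 17 hrs, then viability was read as CellTiter-Glo luminescence after 30 min at room temperature, in the reporter wells.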

Test [2] can be described thus: qHTS assay to identify small molecule agonists of H2AX (AID 1224845; active = well fitted activation curve with a large enough effect in the signal ratio in the repeat runs, not every such curve was filed as active; the % refers to the signal ratio). In short, it runs like this:
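Phospho-H2AX Ser139 measured by HTRF (ex 320 nm; em 665 and 620 nm) after 24 hr antibody incubation. Compounds, 15 concentrations, 0.76% DMSO, were applied to CHO-K1 cells for 3hr at 37C before lysis.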
(qHTS replaces the single test concentration by a dilution series.)

The nature of test [3]: qHTS assay to identify small molecule agonists of the hypoxia (HIF-1) signaling pathway (AID 1224846; active = well fitted activation curve with a large enough effect in the signal ratio in the repeat runs, not every such curve was filed as active; the % refers to the signal ratio). In short, it runs like this:
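HRE-bla ME-180 cells (beta-lactamase reporter under hypoxia response element) were plated at 2,000 cells/well in medium with 0.5% dialyzed FBS, rested 5 hrs, then given compounds in DMSO for 17 hrs at 37C, 5% CO2. Reporter induction was read with CCF4-AM FRET substrate.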

Test [4] in a line: qHTS assay to identify small molecule agonists of H2AX - cell viability counter screen (AID 1224847; calls by dose curve; note: top concentration of the series differs between compounds; nearly all actives have a fitted effect of over 30% in size). In short, it runs like this: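 We seed wild-type CHO-K1 cells overnight, treat them for 3 hr at 37C with compounds in 15-concentration series, and quantify remaining viability by CellTiter-Glo luminescence.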
A short description of test [5]: qHTS assay to identify small molecule antagonists of the estrogen related receptor (ERR) signaling pathway from Tox21 library (AID 1224848). Note: nearly all actives have a fitted effect of over 50% in size. In short, it runs like this:
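Reading was by luminescence 30 min after ONE-Glo addition. Before that, ERR cells at 2,000 per well had rested 6 h at 37 C/5% CO2 and then received pin-tooled compounds in DMSO for 18 h at 37 C.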

Test [6] in a line: qHTS assay to identify small molecule agonists of the estrogen related receptor (ERR) signaling pathway from Tox21 library (AID 1224849; calls by dose curve; note: nearly all actives have a fitted effect of over 15% in size). The note with it: ERR reporter cell line, ONE-Glo luciferase, 18 h. In short, it runs like this:
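ERR reporter cell line (NTP) seeded, rested 6 h at 37 C/5% CO2, then pinned with Tox21 compounds in DMSO. After 18 h at 37 C, ONE-Glo luciferase luminescence was read following 30 min at room temperature.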

Test [7] is described as follows: qHTS RealTime-Glo MT Cell Viability Assay in HepG2 cells - 24 hour (AID 1224867). Note: nearly all actives have a fitted effect of over 50% in size. In short, it runs like this: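 HepG2 cells were seeded at 600 cells/well together with NanoLuc luciferase and a cell-permeant prosubstrate, preincubated 5 h at 37 C/5% CO2, then pin-dosed with compounds in DMSO. Nonlytic luminescence from viable cells was read at each time point.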

Test [8] in a line: A CellTox Green Cytotoxicity Assay to monitor cytotoxicity in HEK293 cells - 0 hour (AID 1224869). Note: nearly all actives have a fitted effect of over 50% in size. In short, it runs like this: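 HEK293 cells premixed with CellTox Green dye were seeded at 600 cells/well and left 5 h at 37 C/5% CO2 before pin transfer of 23 nL compound in DMSO. Fluorescence from dye bound to dead-cell DNA was read during 40 h treatment.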
The nature of test [9]: qHTS RealTime-Glo MT Cell Viability Assay in HepG2 cells - 40 hour (AID 1224870). Note: nearly all actives have a fitted effect of over 50% in size. In short, it runs like this: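 Real-time viability: cells seeded at 600 per well together with NanoLuc and cell-permeant prosubstrate, compounds added after 5 h incubation. Luminescence tracked at 0, 8, 16, 24, 32 and 40 h of exposure.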
Test [10] in a line: qHTS RealTime-Glo MT Cell Viability Assay in HEK293 cells - 32 hour (AID 1224868). For activity change, negative = cytotoxic: top concentration of the series differs between compounds. Note: nearly all actives have a fitted effect of over 50% in size. Note: potency is the fitted concentration of half-maximal effect. In short, it runs like this:
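HEK293 cells were seeded at 600 cells/well together with NanoLuc luciferase and cell-permeant prosubstrate, preincubated 5 h at 37 C/5% CO2, then given compound in DMSO by pintool. Luminescence from viable-cell prosubstrate reduction was read repeatedly over 40 h.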

Results on 23 compounds are retold here after PubChem BioAssay (Tox21).

A number with no mark means an inactive call. Results filed as inconclusive are left out. Active and inactive are the calls of the source. Unless noted, calls come from the whole dose curve; as a rule, active = well fitted curve in the direction sought with a large enough effect in the repeat runs; inconclusive = weak or mixed curves; inactive = no such curve, though single readings can be large; an effect the other way counts as inactive or inconclusive.
% is set by controls: 0 for no effect and ±100 for the full control effect.

For `CCCCCCC1CCCC(=O)O1` (configuration not stated), the Potency entry in [1], in [2], in test [3], in test [4], in test [5] and in [7] was “inactive” throughout. For the same compound, the Potency entry in test [8] and in test [9] was “inactive” each time. Further, the activity change, positive = activation in test [6] (at 92.4 µM (top of the series)) was 0.936%.
On to `CC/C=C\CCCCCO`, for which the Potency entry in test [1], in test [2], in [3], in test [4], in test [5] and in test [7] was “inactive” each time. For the same compound, the Potency result in [8] and in test [9] was “inactive” throughout. For the same compound, the activity change, positive = activation in test [6] (at 92.4 µM (top of the series)) is 4.13%.
Take `C=CCn1c(=O)n(CC=C)c(=O)n(CC=C)c1=O`: the Potency entry in test [1], in test [2], in test [3], in test [4], in test [7] and in test [10] was “inactive” throughout. Also, the Potency result in test [8] and in test [9] was “inactive” in each case.
Take `CCN1C(=O)c2ccccc2C1Nc1ccc(OCCN2CCCCC2)cc1` (configuration not stated): the Potency result in test [1], in test [2], in [3], in test [4], in test [7] and in [8] was “inactive” each time. In addition, in test [9], the Potency result was “inactive”. Besides, the Potency in test [10] was 5.35 µM (active).
Turning to `NC[C@H]1O[C@H](O[C@H]2[C@H](O[C@@H]3O[C@H](CO)[C@@H](O)[C@H]3O)C(O)[C@H](N)C[C@@H]2N)[C@H](N)[C@@H](O)[C@@H]1O` (some centres not stated), the activity change, negative = cytotoxicity is -1.39% [at 6.97 µM] in test [1], -3.49% [at 14 µM] in test [4] and -0.277% [at 6.97 µM] in test [7]. Besides, the activation (H2AX phosphorylation) in test [2] is -1.16% [at 14 µM]. In addition, the activation in test [3] is -1.07% [at 7.01 µM]. Besides, the activity change, negative = cytotoxic in test [10] is 4.84% [at 6.97 µM].
As to `C=Cc1cccc(C)c1`, the Potency result in test [1], in [2], in [3], in test [4], in test [7] and in test [10] was “inactive” in each case. Further, the Potency result in [8] is “inactive”.
Take `CN(C)C(=O)COC(=O)Cc1ccc(OC(=O)c2ccc(N=C(N)N)cc2)cc1`: the Potency entry in test [1], in test [2], in [3], in test [4], in test [5] and in test [7] was “inactive” throughout. The Potency entry in test [8] and in test [9] was “inactive” throughout. In addition, in [6] (at 42.5 µM (top of the series)), the activity change, positive = activation was -1.22%.
Turning to `C#Cc1ccc(-c2ccccc2F)cc1`, the Potency result in test [1], in test [2], in [3], in test [4], in test [7] and in test [10] was “inactive” in each case. Also, the Potency entry in [8] and in test [9] was “inactive” in each case.
As for `Cc1c(C)c2c(c(C)c1O)CC[C@@](C)(CCC[C@H](C)CCC[C@H](C)CCCC(C)C)O2`, the Potency entry in test [1], in [2], in test [3], in test [4], in test [7] and in test [10] was “inactive” throughout. Moreover, the Potency result in test [8] and in [9] was “inactive” in each case.
For the compound `CC(CO)Oc1ccccc1` (configuration not stated), the Potency result in test [1], in test [2], in test [3], in [4], in test [7] and in test [10] was “inactive” each time. Further, the Potency entry in [8] and in test [9] was “inactive” each time.
With `O=C(O)Cc1ccccc1Nc1c(Cl)cccc1Cl`, the Potency result in [1], in test [2], in test [3], in test [4], in test [7] and in test [10] was “inactive” throughout. Also, the Potency entry in test [8] and in test [9] was “inactive” each time.
Take `Nc1nc(N)nc(-c2cc(Cl)ccc2Cl)n1`: the Potency result in test [1], in test [2], in test [3], in test [4], in [7] and in test [10] was “inactive” each time. For the same compound, the Potency result in [8] and in test [9] was “inactive” in each case.
With `CN(C)Cc1cc(C(C)(C)C)c(O)c(C(C)(C)C)c1`, the Potency entry in test [1], in test [2], in [3], in test [4], in test [7] and in test [10] was “inactive” in each case. The Potency entry in test [8] and in test [9] was “inactive” throughout. For the same compound, in test [6] (at 92.4 µM (top of the series)), the activity change, positive = activation is -28.5%.
As for `FC(F)(F)c1cccc(Cl)c1`, the Potency entry in test [1], in [2], in test [3], in test [4], in [7] and in test [10] was “inactive” throughout. For the same compound, the Potency result in test [8] and in test [9] was “inactive” in each case.
Turning to `C[C@@H](O)[C@H](N)C(=O)O`, the activity change, negative = cytotoxicity in test [1] is -2.15% [at 15.8 µM]; in test [4], -4.33% [at 31.6 µM]; in test [7], 0.0975% [at 15.8 µM]. In addition, the activation (H2AX phosphorylation) in [2] was 0.0265% [at 31.6 µM]. In addition, the activation in test [3] was -0.487% [at 15.8 µM]. Moreover, the activity change, negative = cytotoxic in test [10] was 0.135% [at 15.8 µM]; in test [9], -3.3% [at 15.8 µM]. Besides, in test [8], the cytotoxicity was -4.33% [at 15.8 µM].
Consider `C=C(C)c1cccc(C(=C)C)c1`, for which the Potency result in test [1], in [2], in [3], in test [4], in [7] and in [10] was “inactive” throughout. In addition, the Potency result in [9] is “inactive”.
For the compound `CCCC[P+](C)(CCCC)CCCC`, the Potency entry in test [1], in test [2], in test [3], in test [4], in test [7] and in test [8] was “inactive” in each case.
For `ClCCl`, the Potency entry in [1], in test [2], in test [3], in test [4], in [7] and in test [10] was “inactive” in each case. The Potency result in [8] and in test [9] was “inactive” in each case.
Regarding `C[Si](Cl)(c1ccccc1)c1ccccc1`, the Potency entry in [1], in test [2], in [3], in test [7], in test [8] and in test [9] was “inactive” throughout. Also, the activity change, positive = activation in test [6] (at 92.4 µM (top of the series)) is -19%.
`CCCC1CCC(=O)CC1`: the Potency result in test [1], in test [2], in test [3], in test [4], in test [7] and in [8] was “inactive” throughout. Moreover, the Potency entry in test [9] was “inactive”.
`CC(=O)CC(=O)Nc1ccc(S(=O)(=O)O)cc1`: the Potency entry in test [1], in [2], in test [3], in test [7], in test [10] and in test [8] was “inactive” in each case. Further, the Potency result in [9] is “inactive”.
As to `CCc1cccc(CC)c1NC(=O)CN(CC(=O)O)CC(=O)O`, the Potency result in test [1], in [2], in test [3], in test [4], in test [7] and in test [8] was “inactive” each time. Further, the Potency entry in test [9] was “inactive”.
As to `CN(C)CCN1CCN(c2cccc(Cl)c2)C1=O`, the Potency result in test [1], in test [2], in test [3], in test [4], in test [7] and in test [8] was “inactive” each time. For the same compound, the Potency entry in [9] is “inactive”.
